According to the supplement of paper PMC8728848:
About 410 targets per protein were measured; listed, in parts, are those with the strongest signals and a random draw of the rest.

Tests used:
Assay in all cases: glycan array binding signal (z-score within array); higher = stronger binding
Details in all cases: glycan notation: IUPAC condensed, linker removed
[1] = target: Fuc(a1-2)Gal(b1-3)GalNAc(b1-3)Gal(a1-4)Gal(b1-4)Glc
Summary of the method: (§1)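 Negative Z-scores can be read as non-binding. The Z-score is calculated within each array and then averaged across arrays of one protein sequence at different concentrations or buffers and across linkers. Arrays, 3228 in all, were curated from the Consortium for Functional Glycomics database and kept only where the protein sequence was available.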

[2] = target: Fuc(a1-2)Gal(b1-4)[Fuc(a1-3)]GlcNAc
Summary of the method: as §1

[3] = target: Fuc(a1-2)[Gal(a1-3)]Gal(b1-3)GlcNAc(b1-6)GalNAc
Summary of the method: as §1

[4] = target: Fuc(a1-2)[GalNAc(a1-3)]Gal(b1-4)GlcNAc(b1-3)Gal(b1-4)GlcNAc
Summary of the method: as §1

[5] = target: Fuc(a1-2)[GalNAc(a1-4)]Gal(b1-4)GlcNAc
Summary of the method: as §1

[6] = target: Fuc(a1-2)[GalNAc(b1-3)]Gal
Summary of the method: as §1

[7] = target: Fuc(a1-3)[Gal(b1-4)]GlcNAc(b1-2)Man(a1-3)[Fuc(a1-3)[Gal(b1-4)]GlcNAc(b1-2)Man(a1-6)]Man(b1-4)GlcNAc(b1-4)GlcNAc
Summary of the method: as §1

[8] = target: Gal(a1-3)Gal(b1-3)GlcNAc(b1-3)GalNAc
Summary of the method: as §1

[9] = target: Gal(a1-3)Gal(b1-3)GlcNAc(b1-6)GalNAc
Summary of the method: as §1

[10] = target: Gal(a1-3)Gal(b1-4)GlcNAc(b1-6)GalNAc
Summary of the method: as §1

[11] = target: Gal(b1-3)GlcNAc(b1-6)GalNAc
Summary of the method: as §1

Gal(b1-3)GlcNAc6S = target: Gal(b1-3)GlcNAc6S
Summary of the method: as §1

[12] = target: Gal(b1-3)[Neu5Ac(a2-6)]GlcNAc(b1-4)Gal(b1-4)Glc
Summary of the method: as §1

[13] = target: Gal(b1-4)GlcNAc(b1-3)Gal(b1-4)GlcNAc
Summary of the method: as §1

[14] = target: Gal(b1-4)GlcNAc(b1-3)Gal(b1-4)GlcNAc(b1-3)Gal(b1-4)GlcNAc(b1-3)Gal(b1-4)GlcNAc(b1-2)[Gal(b1-4)GlcNAc(b1-3)Gal(b1-4)GlcNAc(b1-3)Gal(b1-4)GlcNAc(b1-3)Gal(b1-4)GlcNAc(b1-6)]Man(a1-6)[Gal(b1-4)GlcNAc(b1-3)Gal(b1-4)GlcNAc(b1-3)Gal(b1-4)GlcNAc(b1-3)Gal(b1-4)GlcNAc(b1-2)Man(a1-3)]Man(b1-4)GlcNAc(b1-4)[Fuc(a1-6)]GlcNAc
Summary of the method: as §1

Gal6P(b1-4)GlcNAc = target: Gal6P(b1-4)GlcNAc
Summary of the method: as §1

Gal6S(b1-4)GlcNAc = target: Gal6S(b1-4)GlcNAc
Summary of the method: as §1

[15] = target: GalNAc(b1-3)Gal(a1-4)Gal(b1-4)GlcNAc
Summary of the method: as §1

[16] = target: GalNAc(b1-3)Gal(a1-4)Gal(b1-4)GlcNAc(b1-3)Gal(b1-4)Glc
Summary of the method: as §1

[17] = target: GalNAc(b1-4)GlcNAc(b1-3)GalNAc(b1-4)GlcNAc
Summary of the method: as §1

[18] = target: GalNAc3S(b1-4)[Fuc(a1-3)]GlcNAc
Summary of the method: as §1

Glc(b1-4)Glc = target: Glc(b1-4)Glc
Summary of the method: as §1

[19] = target: GlcNAc(a1-4)Gal(b1-4)GlcNAc
Summary of the method: as §1

[20] = target: GlcNAc(b1-3)Gal(b1-4)GlcNAc(b1-3)Gal(b1-4)GlcNAc(b1-3)Gal(b1-4)GlcNAc(b1-2)Man(a1-3)[GlcNAc(b1-3)Gal(b1-4)GlcNAc(b1-3)Gal(b1-4)GlcNAc(b1-3)Gal(b1-4)GlcNAc(b1-2)Man(a1-6)]Man(b1-4)GlcNAc(b1-4)GlcNAc
Summary of the method: as §1

GlcNAc(b1-3)GalNAc = target: GlcNAc(b1-3)GalNAc
Summary of the method: as §1

[21] = target: GlcNAc(b1-4)GlcNAc(b1-4)GlcNAc(b1-4)GlcNAc(b1-4)GlcNAc(b1-4)GlcNAc
Summary of the method: as §1

GlcNAc(b1-6)GalNAc = target: GlcNAc(b1-6)GalNAc
Summary of the method: as §1

[22] = target: Man(a1-3)[Man(a1-6)]Man(a1-6)[Man(a1-2)Man(a1-3)]Man(b1-4)GlcNAc(b1-4)GlcNAc
Summary of the method: as §1

[23] = target: Man(a1-3)[Man(a1-6)]Man(b1-4)GlcNAc(b1-4)GlcNAc
Summary of the method: as §1

[24] = target: Man(a1-3)[Man(a1-6)]Man(b1-4)GlcNAc(b1-4)[Fuc(a1-6)]GlcNAc
Summary of the method: as §1

B1: DC-ASGPR S+GEE (Homo sapiens) (protein)
chain: MTRTYENFQYLENKVKVQGFKNGPLPLQSLLQRLRSGPCHLLLSLGLGLLLLVIICVVGFQNSKFQRDLVTLRTDFSNFTSNTVAEIQALTSQGSSLEETIASLKAEVEGFKQERQAVHSEMLLRVQQLVQDLKKLTCQVATINNNGEEASTEGTCCPVNWVEHQDSCYWFSHSGMSWAEAEKYCQLKNAHLVVINSREEQNFVQKYLGSAYTWMGLSDPEGAWKWVDGTDYATGFQNWKPGQPDDWQGHGLGGGEDCAHFHPDGRWNDDVCQRPYHWVCEAGLGQTSQESH
- glycan array binding signal (z-score) [1]: 0.011
- glycan array binding signal (z-score) [2]: -0.28
- glycan array binding signal (z-score) [3]: 3.42
- glycan array binding signal (z-score) [4]: 0.807
- glycan array binding signal (z-score) [5]: 3.75
- glycan array binding signal (z-score) [6]: 4
- glycan array binding signal (z-score) [7]: -0.015
- glycan array binding signal (z-score) [8]: -0.224
- glycan array binding signal (z-score) [9]: 4.91
- glycan array binding signal (z-score) [10]: 3.92
- glycan array binding signal (z-score) [11]: 3.77
- glycan array binding signal (z-score) (Gal(b1-3)GlcNAc6S): -0.332
- glycan array binding signal (z-score) [12]: -0.315
- glycan array binding signal (z-score) [13]: -0.268
- glycan array binding signal (z-score) [14]: -0.145
- glycan array binding signal (z-score) (Gal6P(b1-4)GlcNAc): -0.321
- glycan array binding signal (z-score) (Gal6S(b1-4)GlcNAc): -0.262
- glycan array binding signal (z-score) [15]: 4.67
- glycan array binding signal (z-score) [16]: 4.39
- glycan array binding signal (z-score) [17]: 3.84
- glycan array binding signal (z-score) [18]: -0.27
- glycan array binding signal (z-score) (Glc(b1-4)Glc): -0.376
- glycan array binding signal (z-score) [19]: -0.318
- glycan array binding signal (z-score) [20]: -0.276
- glycan array binding signal (z-score) (GlcNAc(b1-3)GalNAc): -0.312
- glycan array binding signal (z-score) [21]: -0.22
- glycan array binding signal (z-score) (GlcNAc(b1-6)GalNAc): 3.74
- glycan array binding signal (z-score) [22]: -0.252
- glycan array binding signal (z-score) [23]: -0.021
- glycan array binding signal (z-score) [24]: -0.295
